M1 antag – human M1 muscarinic receptor antagonists, primary screen, CHO-K1 cells, Fluo-8 calcium fluorescence, 1536-well. Muscarinic acetylcholine receptor M1 (Homo sapiens), P11229. CHO-K1 hM1, ACh EC80 antagonist. inhibition, % at 3 µM. 360,000 tested, 1.3% active. AID 588852, 2011;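 active = percent inhibition above its own plate's cutoff, namely the mean of that plate's compound wells plus 3 SD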;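 note: peak over basal fluorescence ratio during 140 s after agonist addition; 0% = ACh EC80 plus DMSO and 100% = DMSO alone without agonist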
Target sequence (P11229 whole entry, looked up): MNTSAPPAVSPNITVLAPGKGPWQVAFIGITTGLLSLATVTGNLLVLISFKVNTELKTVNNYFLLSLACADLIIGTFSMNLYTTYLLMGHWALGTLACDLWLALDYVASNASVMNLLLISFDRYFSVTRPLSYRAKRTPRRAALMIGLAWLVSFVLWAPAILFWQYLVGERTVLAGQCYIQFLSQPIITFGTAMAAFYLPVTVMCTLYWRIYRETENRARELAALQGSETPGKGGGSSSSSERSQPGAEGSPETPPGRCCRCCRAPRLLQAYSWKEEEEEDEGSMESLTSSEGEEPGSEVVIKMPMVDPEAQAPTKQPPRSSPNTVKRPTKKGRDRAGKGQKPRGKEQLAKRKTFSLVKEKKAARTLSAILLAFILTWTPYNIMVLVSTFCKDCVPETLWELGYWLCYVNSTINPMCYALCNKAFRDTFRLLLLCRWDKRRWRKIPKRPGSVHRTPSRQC
M1 ag – human M1 muscarinic receptor agonists, primary screen, Fluo-8 calcium fluorescence, CHO-K1 cells, HTS; CHO-K1 hM1, agonist mode; 0% DMSO, 100% acetylcholine EC100; activation, % at 3 µM; 360,000 tested, 0.33% active; AID 588814, 2011;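 active = activation above the run's mean compound activation plus 3 SD, cut at about 16% in these data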;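 note: peak over basal fluorescence ratio within a 140 s kinetic read after compound addition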
CHO-K1 Ca ag – counter-screen for M1 agonists: effect in parental CHO-K1 cells. Fluo-8 calcium fluorescence; scaled to maximal ATP response, vehicle zero. activation, % at 3 µM. 360,000 tested, 0.48% active; in the data active = activation above about 15%;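 note: untransfected CHO-K1 host cells lacking M1 receptor as counterscreen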
CHO-K1 Ca PAM – nonselective calcium activators in parental CHO-K1 cells, primary screen, counter-screen for M1 PAM project, cell-based, Fluo-8 calcium fluorescence, full deck, 1536-well; ATP EC20; 0% at ATP EC20, 100% at ATP max; activation, % at 3 µM; 360,000 tested, 0.02% active; AID 602247, 2012;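 active = activation above the run cutoff, the mean activation of all test compounds plus 3 SD, cut at about 40% in these data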;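 note: peak over basal fluorescence ratio in a 140 s read after ATP addition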
M1 PAM – human M1 muscarinic receptor positive allosteric modulators, primary screen, CHO-K1 cells, Fluo-8 calcium fluorescence, 1536-well | activation, % at 3 µM | 360,000 tested, 0.088% active | Muscarinic acetylcholine receptor M1 (Homo sapiens), P11229 | CHO-K1 hM1, ACh EC20; 0% = ACh EC20, 100% = maximal ACh; in the data active = activation above about 19%, passing the limit was not always enough
CHO-K1 Ca antag – nonselective inhibitor or artifact in parental CHO-K1 cells; ATP-induced calcium, Fluo-8 fluorescence; inhibition, % at 3 µM; 360,000 tested, 0.6% active; AID 602250;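 active = inhibition above a per-plate cutoff, the plate's mean sample inhibition plus 3 SD, cut at about 24% in these data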;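 note: 0% = DMSO plus EC80 ATP and 100% = DMSO alone without ATP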
* marks the source's active call; other numbers are inactive results; · = no result shown. Hits are enriched below; roughly 2.3% of the tested compounds scored in any of these assays.

SMILES | M1 antag | M1 ag | CHO-K1 Ca ag | CHO-K1 Ca PAM | M1 PAM | CHO-K1 Ca antag
CCC(=O)N1CCc2cc(S(=O)(=O)CCC(=O)Nc3cccc(F)c3)ccc21 | -25 | -3 | 0 | 10 | 3 | -5
CNC(=O)N1c2ccccc2CCc2ccccc21 | -11 | -2 | 0 | 10 | 3 | -7
COc1ccc(NC(=S)N(CCCN2CCCCCC2)Cc2cccs2)cc1 | -9 | -6 | 0 | -4 | 6 | -6
CCN(CC)CCNC(=O)c1ccc(NC(=O)c2cccc(S(=O)(=O)Nc3ccc(C)cc3)c2)cc1 | 98* | -12 | 2 | 17 | -31 | -10
O=C(NCCCCCCNC(=O)c1ccccc1O)c1ccccc1O | 32* | -1 | 19* | -9 | -23 | 1
CN(C)CCCN1c2ccc(O)cc2Sc2ccc(Cl)cc21 | 100* | -4 | 4 | 1 | -31 | -2
Cc1nc(S(=O)(=O)c2ccc(Cl)cc2)c(N(C)C)o1 | 4 | -2 | 1 | 15 | 4 | -9
CCc1nc(CN2CCCC(C(=O)c3ccc4c5c(cccc35)CC4)C2)c(C)[nH]1 (centres undefined) | 9 | -10 | 0 | -9 | -12 | 25*
C[C@H](NC(=O)C1CC(=O)N(c2ccc3c(c2)OCO3)C1)C(=O)NC1CCCCC1 (some centres undefined) | 11 | -3 | 0 | -3 | -4 | 2
O=C(N/N=C/c1cc2ccccc2nc1Cl)/C(=C/c1cccs1)NC(=O)c1ccccc1 | 3 | -1 | 3 | -20 | -1 | -8
O=C(CCCl)N1CCCC2(CCCCC2)C1 | -11 | -3 | 1 | 26 | 7 | 1
Nc1nc(N2CCCCC2)nc2ccccc12 | 26 | -4 | 0 | -7 | -10 | 10
CCC(C)NCCOCCOc1cc(C)c(Cl)c(C)c1 (centres undefined) | 54* | -7 | 1 | 10 | -25 | -1
CN(C(=O)CCc1nnc(-c2ccc(-c3ccccc3)cc2)o1)C1CCOCC1 | 19 | 4 | 17* | -6 | -10 | 2
COc1ccc(CCNC(=O)c2ccc3c(c2)N(Cc2ccccc2)CCS3)cc1OC | 39* | 1 | 8 | 18 | -14 | -4
O=C(NCc1cccc(Cl)c1)c1cc(COc2ccc3ncccc3c2)on1 | 28 | -3 | 12 | -2 | -10 | 7
C[C@H](CO)N1C[C@H](C)[C@@H](CN(C)C(=O)Nc2ccccc2)Oc2c(NS(=O)(=O)c3ccc(F)cc3)cccc2C1=O | -22 | -2 | 0 | 7 | 26* | -14
C[C@H](CO)N1C[C@H](C)[C@@H](CN(C)S(=O)(=O)c2ccccc2)Oc2ccc(NC(=O)Nc3ccc(C(F)(F)F)cc3)cc2C1=O | 1 | -7 | 1 | 14 | -7 | -13
CCOC(=O)C1(CCCc2ccccc2)CCN(Cc2nccn2CC)CC1 | 48* | -10 | 3 | -12 | -29 | 18
Cc1cc(=O)oc2ccc(OCC(=O)N(Cc3ccc(F)cc3)Cc3ccco3)cc12 | 34* | 3 | 6 | -6 | -15 | 37*
CCCN(Cc1cc2ccccc2[nH]c1=O)C(=O)c1cccc([N+](=O)[O-])c1 | -22 | 0 | 0 | -14 | 18 | 1
Cc1ccc(C(=O)NNC(=S)NC(=O)c2ccccc2)cc1 | 52* | 52* | 70* | -31 | -27 | 27*
O=C(CCN1C(=O)/C(=C/c2ccccc2F)SC1=S)NCCCN1CCOCC1 | 1 | -7 | 19* | 1 | 1 | 5
CCN1/C(=C/c2ccc3cc(C)ccc3[n+]2CC)Sc2cc(C)c(C)cc21 | 40* | 1 | 11 | -15 | -18 | 50*

Assay outcomes: PubChem, The Scripps Research Institute Molecular Screening Center
